Reference: PubChem BioAssay (NCATS)
Results filed as inconclusive are left out. The source made the active and inactive calls. Calls follow the shape of the dose curve; as a rule, active = well fitted inhibition curve with a large enough effect; inconclusive = small, poorly fitted or top-dose-only effect; inactive = flat fitted curve, though single readings scatter.

Columns and labels:
[1] = target: Glutathione peroxidase 1 (Homo sapiens) (UniProt P07203); experiment: Primary qHTS Assay for Inhibitors of Recombinant Selenoprotein Glutathione Peroxidase 1 (GPX1) (AID 1845191); also: nearly all actives have a fitted effect of over 65% in size; as to activity, negative = inhibition: % is scaled to controls: 0 for no effect and ±100 for the full control effect
Summary of the method: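 GPX1 10 nM, GR 100 nM, GSH 1 mM, NADPH 0.5 mM, CHP 0.5 mM (final). 30-min cpd preincubation, RT. Ex340/Em450 read t=0, t=15 min.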

[2] = target: Phospholipid hydroperoxide glutathione peroxidase GPX4 (Homo sapiens) (UniProt P36969); experiment: Primary qHTS Assay for Inhibitors of Recombinant Selenoprotein Glutathione Peroxidase 4 (GPX4) (AID 1845192); also: nearly all actives have a fitted effect of over 65% in size
Summary of the method: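 qHTS, GR-coupled: GPX4 200 nM + cpd 30 min RT → GSH 1 mM, NADPH 0.5 mM, GR 100 nM → CHP 0.5 mM start; fluor 340/450 at t0 and t15 min; no-enzyme wells as control.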

[3] = qHTS profiling for inhibitors of Plasmodium falciparum proliferation (AID 504749);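 also: 0% = DMSO vehicle and full inhibition = artemisinin control; nearly all actives have a fitted effect of over 60% in size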; settings: P. falciparum in erythrocytes, SYBR Green DNA, 72 h, at 28.7 µM (top of the series)
Summary of the method: (§1)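 Quantitative HTS: compounds pinned into medium, infected erythrocytes added (0.3% parasitemia, 2.5% hematocrit), 72 h culture at 37 C under 5% CO2. Saponin/Triton lysis with SYBR Green I, overnight RT, then fluorescence read.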

3D7 = experiment: as above; settings: P. falciparum in erythrocytes, SYBR Green DNA, 72 h; series mostly up to 28.7 µM
Summary of the method: as §1

7G8 = experiment: as above; settings: P. falciparum in erythrocytes, SYBR Green DNA, 72 h; series mostly up to 28.7 µM
Summary of the method: as §1

Chain of Glutathione peroxidase 1 (Homo sapiens) (P07203 whole entry, looked up): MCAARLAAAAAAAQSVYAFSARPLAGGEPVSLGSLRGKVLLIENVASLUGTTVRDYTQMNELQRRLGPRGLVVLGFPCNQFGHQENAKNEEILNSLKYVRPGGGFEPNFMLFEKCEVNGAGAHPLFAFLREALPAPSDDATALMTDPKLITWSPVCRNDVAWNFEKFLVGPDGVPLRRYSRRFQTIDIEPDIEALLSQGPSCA
Chain of Phospholipid hydroperoxide glutathione peroxidase GPX4 (Homo sapiens) (P36969 whole entry, looked up): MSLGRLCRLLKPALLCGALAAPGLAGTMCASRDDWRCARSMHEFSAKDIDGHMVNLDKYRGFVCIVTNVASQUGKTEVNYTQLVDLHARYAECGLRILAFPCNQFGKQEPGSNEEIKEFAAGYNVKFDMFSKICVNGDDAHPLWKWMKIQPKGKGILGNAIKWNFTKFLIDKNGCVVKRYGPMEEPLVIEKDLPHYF

COc1ccc(/C=C/C(=O)OCCC(C)C)cc1
inactive: Potency [1] | Potency [2] | activity, negative = inhibition ([3]; parasite line A) 6.28% | activity, negative = inhibition ([3]; parasite line B) 14.5% | Potency (3D7) | Potency (7G8)

O=C1[O][Bi][O]c2ccccc21
inactive: outcome [1] inactive [at 0.4 µM] | outcome [2] inactive [at 0.409 µM] | activity, negative = inhibition ([3]; parasite line A) 7.71% | activity, negative = inhibition ([3]; parasite line B) 1.44% | Potency (3D7) | Potency (7G8)

O=P(O)(O)CP(=O)(O)O
inactive: Potency [1] | Potency [2] | activity, negative = inhibition ([3]; parasite line A) 11.8% | activity, negative = inhibition ([3]; parasite line B) 12.6% | Potency (3D7) | Potency (7G8)

Cc1ccc(S(=O)(=O)O)cc1C
inactive: Potency [1] | Potency [2] | activity, negative = inhibition ([3]; parasite line A) 8.18% | activity, negative = inhibition ([3]; parasite line B) 4.98% | Potency (3D7) | Potency (7G8)

CC(CC=O)CCCC(C)(C)O (stereo not given)
inactive: Potency [1] | Potency [2] | activity, negative = inhibition ([3]; parasite line A) 15.9% | activity, negative = inhibition ([3]; parasite line B) 2.33% | Potency (3D7) | Potency (7G8)
